Test [1] can be described thus: qHTS assay to identify aromatase inhibitors - cell viability counter screen (AID 743084).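 Note: cells stimulated with testosterone during compound exposure; nearly all actives have a fitted effect of over 55% in size.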 Note: potency is the fitted concentration of half-maximal effect. On the technique in general: In qHTS, concentration-response curves come from the screen itself.
Test [2] has as its target Aryl hydrocarbon receptor (Homo sapiens) (UniProt P35869). Briefly: qHTS assay to identify small molecule that activate the aryl hydrocarbon receptor (AhR) signaling pathway (AID 743085).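 For activation: HG2L7.5c1 human HepG2 liver cells with stably integrated DRE-driven firefly reporter; series mostly up to about 70 µM.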 Note: nearly all actives have a fitted effect of over 15% in size. Note: potency is the fitted concentration of half-maximal effect. The method, boiled down: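 Reporter assay in engineered HepG2 line HG2L7.5c1, whose plasmid carries twenty dioxin responsive elements upstream of firefly luciferase. Treatment lasted 24 h at 37C; ONE-Glo luminescence gauged induction.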

For test [3], the target named is Peroxisome proliferator-activated receptor gamma (Homo sapiens) (UniProt P37231). Kind of test: qHTS assay to identify small molecule agonists of the peroxisome proliferator-activated receptor gamma (PPARg) signaling pathway (AID 743094; active = well fitted activation curve with a large enough effect in the signal ratio in the repeat runs, not every such curve was filed as active; the % refers to the signal ratio). The method, boiled down:
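Quantitative HTS agonist mode: stable HEK293H line with UAS-beta-lactamase reporter under PPARg control, 17 h compound exposure at 37C, fluorescence after 1 h FRET substrate loading at room temperature.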

For test [4] the target is unchanged. Kind of test: qHTS assay to identify small molecule antagonists of the peroxisome proliferator-activated receptor gamma (PPARg) signaling pathway (AID 743191; calls by dose curve; note: nearly all actives have a fitted effect of over 30% in size; note: potency is the fitted concentration of half-maximal effect). The method, boiled down:
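Beta-lactamase reporter under UAS control in HEK293H PPARg-bla cells; compound treatment 17 h at 37C. Read-out: fluorescence intensity after 1 h room-temperature incubation with LiveBLAzer B/G FRET substrate.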

The nature of test [5]: qHTS assay to identify small molecule antagonists of the peroxisome proliferator-activated receptor gamma (PPARg) signaling pathway - cell viability counter screen (AID 743194). Note: nearly all actives have a fitted effect of over 55% in size. The method, boiled down:
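Viability was measured as CellTiter-Glo luminescence in GeneBLAzer PPARg UAS-bla HEK293H cells. These cells had been exposed 17 h at 37 C to compounds together with rosiglitazone at 50 nM final, with the beta-lactamase readout taken in the same wells.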

A short description of test [6]: qHTS assay for small molecule agonists of the antioxidant response element (ARE) signaling pathway (AID 743202; active = well fitted activation curve with a large enough effect in the signal ratio in the repeat runs, not every such curve was filed as active; the % refers to the signal ratio). The method, boiled down:
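Quantitative high-throughput format in HepG2 cells bearing an integrated ARE-beta-lactamase reporter. Compound exposure lasted 16 h at 37 C, and fluorescence was read 2 h after adding LiveBLAzer B/G substrate at room temperature.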

A short description of test [7]: qHTS assay for small molecule agonists of the antioxidant response element (ARE) signaling pathway - cell viability counter screen (AID 743203; calls by dose curve; note: nearly all actives have a fitted effect of over 55% in size; note: potency is the fitted concentration of half-maximal effect). The method, boiled down:
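Seeded at 2,000 cells/well, ARE-bla HepG2 cells were incubated 5 hrs before compound addition. After 16 hrs of treatment at 37C with 5% CO2, CellTiter-Glo reagent was added and luminescence read 30 min later.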

Test [8] is described as follows: qHTS assay for small molecule activators of the heat shock response signaling pathway - cell viability counter screen (AID 743209). Note: nearly all actives have a fitted effect of over 50% in size. Note: potency is the fitted concentration of half-maximal effect. The method in brief: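 First, HSE-bla HeLa cells were seeded at 1500 cells/well and kept overnight at 37 C. Next, compounds were pinned in and incubated 5 h. After the FRET substrate step, CellTiter-Glo was added and luminescence read 30 min later.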

A short description of test [9]: qHTS assay for small molecule activators of the heat shock response signaling pathway (AID 743210; active = well fitted activation curve with a large enough effect in the signal ratio in the repeat runs, with a control signal flat, not every such curve was filed as active; the % refers to the signal ratio;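 note: HeLa cells with beta-lactamase reporter driven by heat shock elements; series mostly up to about 63 µM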). The method in brief: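 HeLa HSE-bla cells, overnight plating; cpd in DMSO 5 h, 37 C; LiveBLAzer B/G FRET substrate 2.5 h RT; fluorescence intensity read.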
Test [10] in a line: qHTS assay to identify small molecule agonists of the peroxisome proliferator-activated receptor delta (PPARd) signaling pathway - cell viability counter screen (AID 743211). Note: nearly all actives have a fitted effect of over 55% in size. Note: potency is the fitted concentration of half-maximal effect. The method in brief:
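Multiplexed format: after the 2 h room-temperature LiveBLAzer B/G FRET step, CellTiter-Glo was added to the same wells. Luminescence after 30 min gave cell viability; compound exposure was 17 h at 37C.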

Test [11] concerns the target Peroxisome proliferator-activated receptor delta (Homo sapiens) (UniProt Q03181). Kind of test: qHTS assay to identify small molecule agonists of the peroxisome proliferator-activated receptor delta (PPARd) signaling pathway (AID 743212; calls by dose curve). The method in brief: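 HEK293H PPARd-bla cells; 5 h preincubation 37 C/5% CO2; compound (DMSO) 37 C; LiveBLAzer B/G FRET substrate 2 h RT; fluorescence intensity.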

A short description of test [12]: qHTS assay to identify small molecule antagonists of the peroxisome proliferator-activated receptor delta (PPARd) signaling pathway - cell viability counter screen (AID 743213). Note: nearly all actives have a fitted effect of over 50% in size. Note: potency is the fitted concentration of half-maximal effect. The method, boiled down:
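Agonist-stimulated (L165041, 300 nM final) HEK293H PPARd UAS-bla cells are exposed to compounds for 17 h at 37 C, and ATP-based luminescence (CellTiter-Glo) from the same wells reports cytotoxicity.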

Test [13] addresses Peroxisome proliferator-activated receptor delta (Homo sapiens) (UniProt Q03181). Briefly: qHTS assay to identify small molecule antagonists of the peroxisome proliferator-activated receptor delta (PPARd) signaling pathway (AID 743215; active = well fitted inhibition curve with a large enough effect in the signal ratio in the repeat runs, not every such curve was filed as active; the % refers to the signal ratio; note: potency is the fitted concentration of half-maximal effect). The method, boiled down:
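Inhibition of L165041-driven (300 nM final) PPARd signaling is scored in HEK293H UAS-bla cells. Exposure lasts 17 h at 37 C; beta-lactamase activity is then read by FRET substrate fluorescence after 2 h at room temperature.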

For test [14], the target named is Bile acid receptor (Homo sapiens) (UniProt Q96RI1). Kind of test: qHTS assay to identify small molecule antagonists of the farnesoid-X-receptor (FXR) signaling pathway (AID 743217; active = well fitted inhibition curve with a large enough effect in the signal ratio in the repeat runs, not every such curve was filed as active; the % refers to the signal ratio). The method, boiled down:
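Antagonist mode against 50 uM (final) chenodeoxycholic acid stimulation in FXR-bla HEK 293T cells, 16 h at 37 °C. Inhibition detected as reduced beta-lactamase activity via LiveBLAzer B/G FRET fluorescence after 2 h at room temperature.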

The target is the same in test [15]. Kind of test: qHTS assay to identify small molecule agonists of the farnesoid-X-receptor (FXR) signaling pathway (AID 743220; active = well fitted activation curve with a large enough effect in the signal ratio in the repeat runs, not every such curve was filed as active; the % refers to the signal ratio). The method in brief:
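Beta-lactamase reporter under UAS control in GeneBLAzer FXR HEK 293T cells (5000/well) measured with LiveBLAzer FRET substrate after 2 h at room temperature. Compound exposure lasted 16 h at 37C.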

A short description of test [16]: qHTS assay to identify small molecule antagonists of the farnesoid-X-receptor (FXR) signaling pathway - cell viability counter screen (AID 743221; active = well fitted cell-killing curve with a large enough effect in the repeat runs, not every such curve was filed as active; note: nearly all actives have a fitted effect of over 50% in size). The method, boiled down:
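CellTiter-Glo, 30 min RT, luminescence; same wells as the LiveBLAzer FRET read. Cells: FXR-UAS-bla HEK 293T. Treatment: compound with chenodeoxycholic acid 50 uM final, 16 h at 37 C.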

The target of test [17] is Vitamin D3 receptor (Homo sapiens) (UniProt P11473). Briefly: qHTS assay to identify small molecule agonists of the vitamin D receptor (VDR) signaling pathway (AID 743222; calls by dose curve). The method, boiled down:
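Quantitative HTS agonist-mode screen: compounds in DMSO were pin-transferred onto VDR-bla cells and incubated 16 h at 37C, 5% CO2. Reporter activity was detected with LiveBLAzer B/G FRET substrate after 2 h at room temperature.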

Test [18] in a line: qHTS assay to identify small molecule agonists of the farnesoid-X-receptor (FXR) signaling pathway - cell viability counter screen (AID 743218). Note: nearly all actives have a fitted effect of over 45% in size. Note: potency is the fitted concentration of half-maximal effect. The method in brief: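 Cytotoxicity counter-screen run in parallel, same wells: FXR-UAS-bla HEK 293T cells dosed 16 h at 37 C, viability read by CellTiter-Glo luminescence after 30 min at room temperature.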
Test [19] concerns the target Vitamin D3 receptor (Homo sapiens) (UniProt P11473). Kind of test: qHTS assay to identify small molecule antagonists of the vitamin D receptor (VDR) signaling pathway (AID 743223; active = well fitted inhibition curve with a large enough effect in the signal ratio in the repeat runs, not every such curve was filed as active; the % refers to the signal ratio). The method in brief:
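After VDR-bla cells are plated and left 4 h at 37C, DMSO-dissolved compounds and 3 nM (final) calcitriol agonist are added. Incubation continues 16 h at 37C; FRET beta-lactamase substrate then develops 2 h at room temperature.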

“And” between values parts separate entries of the source, which are not always exact repeats. Equal entries are not always repeated. Records with an inconclusive call do not appear. Where a structure was tested more than once in an assay, its records may differ in their call. The source made the active and inactive calls. Unless noted, calls come from the whole dose curve; as a rule, active = well fitted curve in the direction sought with a large enough effect in the repeat runs; inconclusive = weak or mixed curves; inactive = no such curve, though single readings can be large; an effect the other way counts as inactive or inconclusive.

Chain of Aryl hydrocarbon receptor (Homo sapiens) (P35869 whole entry, looked up): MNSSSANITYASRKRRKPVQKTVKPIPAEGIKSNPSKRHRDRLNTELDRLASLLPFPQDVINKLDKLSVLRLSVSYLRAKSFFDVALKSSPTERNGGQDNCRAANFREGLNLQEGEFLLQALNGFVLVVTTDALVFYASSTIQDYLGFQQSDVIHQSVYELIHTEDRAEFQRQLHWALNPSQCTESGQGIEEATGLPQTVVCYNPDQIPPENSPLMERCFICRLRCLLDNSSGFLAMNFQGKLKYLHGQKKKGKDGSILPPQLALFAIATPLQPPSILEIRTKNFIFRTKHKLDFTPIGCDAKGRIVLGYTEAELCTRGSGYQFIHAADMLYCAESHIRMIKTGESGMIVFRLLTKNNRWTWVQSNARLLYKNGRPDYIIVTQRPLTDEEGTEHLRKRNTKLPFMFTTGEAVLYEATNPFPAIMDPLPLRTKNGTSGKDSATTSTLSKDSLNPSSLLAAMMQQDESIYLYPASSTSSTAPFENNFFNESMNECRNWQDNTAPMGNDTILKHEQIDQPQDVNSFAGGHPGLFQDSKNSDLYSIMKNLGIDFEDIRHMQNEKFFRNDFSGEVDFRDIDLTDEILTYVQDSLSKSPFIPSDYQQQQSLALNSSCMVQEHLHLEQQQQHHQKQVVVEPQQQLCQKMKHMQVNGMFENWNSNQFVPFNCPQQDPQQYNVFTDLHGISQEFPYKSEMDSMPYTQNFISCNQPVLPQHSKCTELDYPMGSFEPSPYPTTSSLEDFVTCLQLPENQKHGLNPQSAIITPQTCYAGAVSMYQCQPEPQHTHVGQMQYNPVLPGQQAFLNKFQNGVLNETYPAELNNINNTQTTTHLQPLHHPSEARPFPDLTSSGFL
Chain of Peroxisome proliferator-activated receptor delta (Homo sapiens) (Q03181 whole entry, looked up): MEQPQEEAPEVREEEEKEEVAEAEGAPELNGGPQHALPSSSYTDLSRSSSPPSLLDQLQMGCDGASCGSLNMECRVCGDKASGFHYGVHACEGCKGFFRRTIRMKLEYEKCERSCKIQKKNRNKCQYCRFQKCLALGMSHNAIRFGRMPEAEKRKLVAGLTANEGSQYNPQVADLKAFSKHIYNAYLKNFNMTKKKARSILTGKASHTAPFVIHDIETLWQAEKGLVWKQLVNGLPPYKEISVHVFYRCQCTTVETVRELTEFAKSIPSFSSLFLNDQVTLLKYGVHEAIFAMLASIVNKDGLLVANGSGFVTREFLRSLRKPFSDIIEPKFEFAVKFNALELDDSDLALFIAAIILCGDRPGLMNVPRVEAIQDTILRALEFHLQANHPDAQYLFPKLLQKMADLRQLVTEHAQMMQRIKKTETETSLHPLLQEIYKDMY
Chain of Vitamin D3 receptor (Homo sapiens) (P11473 whole entry, looked up): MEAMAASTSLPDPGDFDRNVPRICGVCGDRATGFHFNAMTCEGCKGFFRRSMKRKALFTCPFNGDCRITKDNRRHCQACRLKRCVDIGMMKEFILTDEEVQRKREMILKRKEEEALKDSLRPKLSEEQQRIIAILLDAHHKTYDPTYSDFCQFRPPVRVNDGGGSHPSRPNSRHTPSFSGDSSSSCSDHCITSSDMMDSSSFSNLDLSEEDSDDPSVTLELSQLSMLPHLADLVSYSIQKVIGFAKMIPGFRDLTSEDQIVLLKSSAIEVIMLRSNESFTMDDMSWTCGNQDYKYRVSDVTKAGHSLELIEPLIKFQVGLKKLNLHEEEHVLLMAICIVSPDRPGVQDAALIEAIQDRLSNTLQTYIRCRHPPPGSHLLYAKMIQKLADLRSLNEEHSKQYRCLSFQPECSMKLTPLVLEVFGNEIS
Chain of Peroxisome proliferator-activated receptor gamma (Homo sapiens) (P37231 whole entry, looked up): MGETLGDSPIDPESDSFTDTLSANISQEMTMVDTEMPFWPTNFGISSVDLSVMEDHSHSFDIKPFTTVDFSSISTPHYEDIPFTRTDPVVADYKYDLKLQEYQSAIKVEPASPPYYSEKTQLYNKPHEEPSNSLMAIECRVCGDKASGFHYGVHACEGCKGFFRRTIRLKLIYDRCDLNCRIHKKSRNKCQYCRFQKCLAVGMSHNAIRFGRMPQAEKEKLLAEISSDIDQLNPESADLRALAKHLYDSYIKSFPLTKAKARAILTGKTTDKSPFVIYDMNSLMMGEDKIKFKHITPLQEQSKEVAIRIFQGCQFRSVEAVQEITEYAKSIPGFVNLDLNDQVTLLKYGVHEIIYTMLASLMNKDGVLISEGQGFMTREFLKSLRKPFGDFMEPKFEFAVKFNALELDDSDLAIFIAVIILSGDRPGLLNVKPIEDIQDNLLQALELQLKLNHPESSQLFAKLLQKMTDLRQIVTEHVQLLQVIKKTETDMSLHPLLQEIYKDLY
Chain of Bile acid receptor (Homo sapiens) (Q96RI1 whole entry, looked up): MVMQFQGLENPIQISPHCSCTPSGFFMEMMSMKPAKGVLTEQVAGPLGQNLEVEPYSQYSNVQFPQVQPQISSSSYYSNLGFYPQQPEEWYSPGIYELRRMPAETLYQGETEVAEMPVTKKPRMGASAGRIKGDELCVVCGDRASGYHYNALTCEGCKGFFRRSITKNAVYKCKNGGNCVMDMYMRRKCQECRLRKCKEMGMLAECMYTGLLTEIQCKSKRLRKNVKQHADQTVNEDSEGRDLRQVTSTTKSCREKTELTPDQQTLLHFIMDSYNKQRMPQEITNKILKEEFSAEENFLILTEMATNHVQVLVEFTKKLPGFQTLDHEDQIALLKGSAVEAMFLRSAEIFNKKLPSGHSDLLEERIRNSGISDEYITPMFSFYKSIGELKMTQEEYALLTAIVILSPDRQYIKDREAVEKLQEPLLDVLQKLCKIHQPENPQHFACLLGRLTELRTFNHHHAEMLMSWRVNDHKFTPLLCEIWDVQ

Regarding `CC1(C)C(=O)N(Br)C(=O)N1Br`, the Potency entry in [1], in test [2], in test [3], in [4], in test [5] and in [6] was “inactive” throughout. The Potency entry in [7], in [8], in [9], in [10], in test [12] and in test [13] was “inactive” each time. Besides, the Potency result in test [14], in test [15], in [16] and in test [17] was “inactive” each time. In addition, the compound was called inactive in test [11].

As to `c1ccc(Nc2cccc3ccccc23)cc1`, the Potency is 39.1 µM (active) in test [1]; 49.2 µM (active) and 54.5 µM (active) in test [2]; 49.6 µM (active) and inactive in [4]. Besides, the Potency result in test [3], in test [5], in test [6], in [7], in test [8] and in [9] was “inactive” in each case. In addition, the Potency entry in [10], in [12], in test [13], in test [18], in test [16] and in [17] was “inactive” each time. In addition, in test [19], the Potency entry is “inactive”.

As for `CN(C)c1ccc(N=Nc2ccccc2C(=O)O)cc1`, the Potency in test [1] is 24.3 µM (active); in test [2] it was 54.5 µM (active); in test [7] it was 61.1 µM (active). Also, the Potency result in test [4], in test [16] and in test [17] was “inactive” throughout. Further, the outcome in test [11] was inactive.

For `C=CC(=O)OCC(O)COc1ccccc1` (stereo not given), the Potency in test [1] is 61.1 µM (active); in [8], 4.9 µM (active); in test [10], 49 µM (active); in test [18], 34.7 µM (active). Further, the Potency result in test [2] and in test [16] was “inactive” in each case. The outcome in [11] was inactive.

As for `CN(Cc1cc(Br)cc(Br)c1N)C1CCCCC1`, the Potency result in test [1], in [2], in test [3], in test [4], in test [5] and in test [7] was “inactive” throughout. The Potency result in [12], in [13], in [15] and in test [16] was “inactive” in each case. Further, the compound was called inactive in test [11].

For `O=C(O)Cc1ccc(OCCNC[C@H](O)c2ccccc2)cc1`, the Potency entry in [1], in [2], in [3], in test [4], in test [5] and in [6] was “inactive” in each case. Also, the Potency result in [7], in test [8], in [10], in test [12], in [14] and in test [18] was “inactive” throughout. For the same compound, the Potency entry in test [15], in [16] and in test [19] was “inactive” in each case.

For the compound `NCCCCCCNCCCCCCN`, the Potency result in test [1], in test [2], in test [3], in test [4], in [5] and in test [7] was “inactive” in each case. Also, the Potency entry in test [8], in test [9], in test [10], in test [12], in test [13] and in test [14] was “inactive” each time. In addition, the Potency result in test [18], in test [15], in test [16], in test [17] and in test [19] was “inactive” each time. Also, in [11], the outcome was inactive.

In the case of `NC(=O)c1nc(-c2cccc(-c3cc(F)ccc3OCC(F)(F)C(F)(F)F)c2)n[nH]1`, the Potency is 43.3 µM (active) in [1], 49 µM (active) in [10] and 54.9 µM (active) in test [13]. Moreover, the Potency result in [2], in test [15] and in test [17] was “inactive” throughout.

Regarding `CCCCCCCC/C=C/CCCOC(C)=O`, the Potency entry in test [1], in test [2], in [3], in test [4], in test [5] and in test [7] was “inactive” in each case. Besides, the Potency result in test [10], in [14], in test [18], in test [15], in test [16] and in [17] was “inactive” each time. Moreover, the Potency entry in test [19] is “inactive”. Moreover, the compound was classed as inactive in test [11].

`CCCCOC(=O)C(C)CC` (stereo not given): the Potency result in [1], in [2], in test [5], in [6], in [7] and in test [18] was “inactive” in each case. Moreover, the Potency entry in test [19] is “inactive”. For the same compound, in test [12], the Potency was 49 µM (active).

Take `O=S(=O)(O)CCCN1CCOCC1`: the Potency result in test [1], in [2], in test [3], in [5], in [7] and in test [8] was “inactive” in each case. The Potency result in [10], in [12], in [18], in [16], in test [17] and in [19] was “inactive” throughout. For the same compound, the result in test [11] was inactive.

As for `CN(C)CCCN1c2ccccc2CCc2ccccc21`, the Potency result in test [1], in test [2], in test [5], in test [8] and in [16] was “inactive” throughout. For the same compound, the Potency is 30.9 µM (active) in test [10]; 24.5 µM (active) and 26.6 µM (active) in [12]; 19.5 µM (active) and inactive in [18].

Values taken from PubChem BioAssay (Tox21).
